Experiments:
Type in all cases: functional
[1] = target: Solute carrier family 2, facilitated glucose transporter member 1 (Homo sapiens) (UniProt P11166); assay: ST_JUDE_LEISH: Cytotoxicity at 2uM final concentration against transgenic Leishmania Mexicana promastigotes LmGLUT1 that are glucose transport deficient and complemented with the human glucose transporter GLUT1. Activity is measured by DNA content using SYBR green in vitro
[2] = target: Hexose transporter 1 (Plasmodium falciparum) (UniProt O97467); assay: ST_JUDE_LEISH: Cytotoxicity at 2uM final concentration against transgenic Leishmania Mexicana promastigotes LmPfHT that are glucose transport deficient and complemented with the Plasmodium falciparum hexose transporter. Activity is measured by DNA content using SYBR green in vitro
[3] = target: Glucose transporter (Leishmania mexicana) (UniProt O61059); assay: ST_JUDE_LEISH: Cytotoxicity at 2uM final concentration against transgenic Leishmania Mexicana promastigotes LmGT2 that are glucose transport deficient and complemented with the L. Mexicana glucose transporter 2. Activity is measured by DNA content using SYBR green in vitro

Chain of Solute carrier family 2, facilitated glucose transporter member 1 (Homo sapiens) (P11166 whole entry): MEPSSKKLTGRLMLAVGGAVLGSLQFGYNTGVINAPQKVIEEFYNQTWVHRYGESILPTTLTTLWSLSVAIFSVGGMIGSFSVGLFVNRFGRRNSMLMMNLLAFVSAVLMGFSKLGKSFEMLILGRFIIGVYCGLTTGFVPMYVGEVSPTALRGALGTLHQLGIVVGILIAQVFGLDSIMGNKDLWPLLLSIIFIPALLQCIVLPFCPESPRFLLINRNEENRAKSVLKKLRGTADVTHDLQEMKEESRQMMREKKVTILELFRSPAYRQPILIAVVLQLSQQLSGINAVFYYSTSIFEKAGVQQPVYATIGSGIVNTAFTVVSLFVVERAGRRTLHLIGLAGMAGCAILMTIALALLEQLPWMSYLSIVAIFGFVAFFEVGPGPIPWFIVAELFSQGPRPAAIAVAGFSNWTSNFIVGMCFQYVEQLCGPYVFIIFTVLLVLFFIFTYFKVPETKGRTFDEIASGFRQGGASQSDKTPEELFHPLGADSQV

SMILES | inhibition [1] | inhibition [2] | inhibition [3]
O=c1cc(NCCC(CNCCc2ccccc2)NCc2cc(Br)cc(Br)c2)[nH]c2ccccc12 (centres undefined) | -5.14% | -3.71% | 2.71%
CCNc1cc(C)nc(Nc2ccc(C)cc2)n1 | 25.8% | 7.92% | 5.86%
Cc1cc(CNCCCCCCNCc2ccc(-c3ccccc3)cc2)ccc1O | 7.54% | 7.79% | 4.84%
CCC1=C(CC2NCCc3cc(OC)c(OC)cc32)CC2c3cc(OC)c(OC)cc3CCN2C1 (centres undefined) | 87.8% | 92.4% | 89.6%
CCn1ncc2c(N3CCCC3=O)cc(C(=O)N[C@@H](Cc3ccccc3)[C@H](O)CNC(C)(C)c3cccc(OC)c3)cc21 | 2.35% | -0.95% | 0.04%
CCCN(CCC)CCOc1ccc(C(O)(C#CC(O)(c2ccc(OCCN(CCC)CCC)cc2)c2cccc(Cl)c2)c2cccc(Cl)c2)cc1 (centres undefined) | 7.1% | 4.78% | 2.38%
CCNc1cc(C(=O)N[C@@H](Cc2ccccc2)[C@H](O)CNCc2cc(OC)cc(OC)c2)cc(N2CCCC2=O)c1 | 7.69% | 9.03% | 6.42%
CC(C)NCc1cccc(-c2cccc(NC(=O)c3ccc(C#N)cc3)c2)c1 | -1.2% | 1.04% | -1.22%
OCC1CCN(Cc2cccc(-c3ccc(-c4nc5cc(F)ccc5[nH]4)cc3)c2)CC1 | 0% | -0.04% | 0.27%
COCC(C)n1c(SC(C)C(=O)Nc2cc([N+](=O)[O-])ccc2Cl)nc2ccccc2c1=O (centres undefined) | -1.22% | 1.55% | -1.16%
CCC(=O)OC(CCN(CC)CC)(c1ccccc1)c1ccccc1 | 1.98% | 1.16% | 1.58%
CN(CCC(O)c1ccc(Cl)c(Cl)c1)CC1CC1C(=O)c1ccccc1 (centres undefined) | 4.57% | 4.62% | 5.49%
CCOC(=O)c1nc(-c2ccccc2)[nH]c1-n1nc(C)cc1C | 1.44% | 0.92% | 0.66%
COc1ccc2[nH]c(C(=O)Nc3ccc4[nH]c(-c5ccccc5)nc4c3)cc2c1 | 4.44% | 2.1% | 0.82%
CC(C)CNCc1ccc(-c2ccccc2CN(C(=O)NCCc2ccccc2)C2CCN(Cc3ccccc3)CC2)cc1 | 1.25% | 1.42% | -0.19%
Nc1nc(N)c2c(Cl)c(N3CCOCC3)ccc2n1 | 36.1% | 39.5% | 34.6%
COc1ccc(NC(=O)/C=C/c2ccccc2Cl)cc1OCCN1CCC(O)(c2ccc(Cl)c(C(F)(F)F)c2)CC1 | 11.2% | 8.47% | 7.73%

SMILES | inhibition [1] | inhibition [2] | inhibition [3]
Cn1c(=O)c2nc(-c3ccc(Cl)cc3)nnc2n(CCCC#N)c1=O | 7.35% | 7.41% | 6.19%
CC1(C)N=C(N)N=C(N)N1CCc1ccccc1 | 11.6% | 7.56% | 8.45%
COc1ccc(-c2cnc3[nH]cc(-c4ccc(C(=O)O)c(C)c4)c3c2)cn1 | 0.31% | -0.48% | 0.32%
O=C(Nc1ccc(-c2cccc(CN3CCC(O)CC3)c2)cc1)c1cccc(Cl)c1 | 24.1% | 17.8% | 16.8%
Cc1ccc(C2CCN(CCCCNC(=O)c3ccc(NC(=O)c4ccc(Cl)cc4)cc3)CC2)c(OCC2CC2)c1 | 7.51% | 6.25% | 5.52%
CN(C)CCOc1cc(NC(=O)Nc2ccc(-c3ccccc3)cc2)ccc1I | 12.5% | 12.7% | 12.6%
O=C(NCC1CN(Cc2ccc(N3CCCC3)o2)CCCO1)c1ccc2c(c1)OCO2 (centres undefined) | -0.31% | 0.65% | 2.95%
Cn1nc(-c2cccc(CNCc3ccccc3)c2)c2cnc(NC3CCCC3)nc21 | -0.97% | 0% | -1.01%
CCc1nnc2sc(-c3cccc(NC(=O)c4ccc(OC)c(Cl)c4)c3)nn12 | 1.05% | 2.45% | 3.88%
Cc1ccc(C(=O)Nc2cccc(CN3CCCN(Cc4ccc(O)cc4)CC3)c2)s1 | -2.38% | 0.41% | 2.88%
O=C(/C=C/c1ccc(Cl)c(Cl)c1)NC1CCC(CN2CCC(c3nc4cccnc4[nH]3)CC2)CC1 (centres undefined) | 1.77% | 2.5% | -2.89%
COc1cc(F)c2ncc(F)c(CCN3C[C@H](CNCc4ccc5c(n4)NC(=O)CS5)[C@H](O)C3)c2c1 | 0.13% | 1.28% | -0.04%
O=C(N/C=N/c1cc([N+](=O)[O-])c(-c2cccnc2)n1-c1ccc(O)cc1)c1ccccc1 | -0.13% | -1.73% | -1.68%
CN(C)Cc1ccc(-c2ccc(NC(=O)c3ccc4c(=O)n(Cc5ccoc5)cnc4c3)cc2)cc1 | 1.36% | 1.35% | -0.37%
CCCN1CCN(c2ccccc2NS(=O)(=O)c2ccc(C(=O)Nc3ccc(Cl)cc3)cc2)CC1 | 2.67% | 3.32% | -1.54%
Cc1noc(-c2cccs2)c1C(=O)NCCc1cccc(Cl)c1 | 5.34% | 5.32% | 2.4%

Reference: ChEMBL document CHEMBL3433997, “St. Jude Leishmania screening dataset” (2016)
